Source: PubChem BioAssay
Rce1 inh: blocks yeast Ras-converting enzyme. yeast membranes, quenched prenylated peptide cleavage fluorescence. actives 0.27% (n = 290,000). AID 2563. calls only. Q03530;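 active = fall in fluorescence gain of 50% or more versus controls, with final raw signal at or below 3038400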
ADAM17 inh: inhibitors of human ADAM17; P78536; recombinant ADAM17, EDANS/DABCYL FRET peptide cleavage; inhibition, % at 6.95 µM; actives 0.83% (n = 370,000);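 active = inhibition above the mean of compounds lying between control limits plus 3 SD, set per campaign, cut at about 8.5% in these data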
PLC-beta3 inh: inhibitors of human phospholipase C beta3; Q01970; Purified PLC-beta3, fluorogenic substrate, fluorescence; inhibition, % at 12.2 µM; actives 0.18% (n = 370,000); AID 720704; in the data active = inhibition above about 11%
PLC-gamma1 inh: inhibitors of human phospholipase C gamma1. actives 0.84% (n = 370,000). purified PLC-gamma1, fluorogenic substrate, fluorescence. inhibition, % at 12.2 µM
ADAM10 inh: inhibits human ADAM10 | O14672 | recombinant ADAM10, EDANS/DABCYL FRET peptide cleavage, 3 h | inhibition, % at 7 µM | actives 0.62% (n = 370,000);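 active = inhibition above a per-campaign cutoff equal to the mean of compounds falling between control-based bounds plus 3 SD, cut at about 20% in these data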
PLCgamma1 ctr: PLC-gamma1 inhibition, counter-screen for PLC-beta3 hits | shares compounds with PLC-gamma1 inh | purified PLC-gamma1, fluorogenic substrate, fluorescence | inhibition, % at 12.3 µM | actives 3.1% (n = 3,300) | AID 743258
PLCb3 confirm: human PLC-beta3 inhibition, confirmation; shares compounds with PLC-gamma1 inh; purified PLC-beta3, fluorogenic substrate fluorescence; inhibition, % at 12.3 µM; actives 1% (n = 3,300); AID 743261; in the data active = inhibition above about 11%
Hits are given with their value; 0 = inactive; - = no result shown. Rows were chosen to be rich in hits. Some 2.1% of all compounds tested hit in one or more screens of this group. Cut-off read from the data, not from the text of the source, unless noted: active = inhibition above about 9.5%; inactive = the rest.

SMILES	Rce1 inh	ADAM17 inh	PLC-beta3 inh	PLC-gamma1 inh	ADAM10 inh	PLCgamma1 ctr	PLCb3 confirm
Cc1cc(SCC(=O)N/N=C/c2ccc(O)c(O)c2)nc2ccccc12	0	0	0	0	0	-	-
CCn1c(=O)c([N+](=O)[O-])c(N2CCSCC2)c2ccccc21	0	0	0	11.7	0	0	0
Cc1nn(C)c(Oc2ccccc2)c1CCNC(=O)C(C)(C)C	0	0	0	11.1	0	0	0
Cc1ccccc1C(=O)Oc1cccc(Nc2ncnc3ccccc23)c1	0	0	0	0	0	-	-
NS(=O)(=O)c1ccc(N/N=C/c2ccc[nH]2)c([N+](=O)[O-])c1	0	0	0	12	0	0	0
Cc1cnn(C(=S)NCCc2ccccc2)c1	0	0	0	0	0	-	-
Cc1cc(C)cc(NCCC#N)c1	0	0	0	0	0	-	-
Cc1cccc(CSc2nnc(-c3cnccn3)n2C)c1	0	0	0	12	0	0	0
CC(C)c1ccccc1NC(=O)COC(=O)C1(C)CC1(Cl)Cl (stereo unspecified)	0	0	0	0	0	-	-
C=C(C)c1ccccc1NC(=O)CCN1C(=O)c2ccccc2S1(=O)=O	0	0	0	9.6	0	0	0
Cc1ccccc1-n1c(SCC(=O)NC2CC2)nc2ccccc2c1=O	-	0	0	0	0	-	-
Cn1ccc2c(N3CCCCCCC3)cc3c(c21)C1CCC3O1 (stereo unspecified)	-	0	0	0	0	-	-
CSC[C@H]1CN(c2ccccc2)C(=O)[C@@H]1CC(=O)Nc1ccccc1	-	0	0	9.5	0	0	0
O=C(c1ccccc1NS(=O)(=O)c1ccc(Br)s1)N1CCCC1	0	0	11	0	0	0	0
O=C(O)CCCN1C(=O)/C(=C/C=C/c2ccco2)SC1=S	0	0	0	23	0	18	0
CCCCCn1c(SCC2CCCO2)nc2cc(C(=O)N3CCC(C(N)=O)CC3)ccc2c1=O (stereo unspecified)	-	0	0	9.6	0	0	0
Cc1ccc(C(=O)NCCN2CCC(n3c(=O)[nH]c4ccccc43)CC2)cc1C	-	0	0	0	0	-	-
CCCC(=O)NC1CCc2cc(OC)c(OC)c(OC)c2-c2ccc(OC)c(=O)cc21 (stereo unspecified)	-	0	0	0	0	-	-
COc1ccc(-c2n(Cc3ccccc3)c3ccccc3[n+]2Cc2ccccc2)cc1	0	0	0	0	0	-	-
COC(=O)C1=C(C)N(Cc2cccc(C(F)(F)F)c2)C(=NCC2CC2)NC1c1ccc(F)cc1 (stereo unspecified)	-	0	0	0	0	-	-
CC1(NC(=O)Cc2c(F)cccc2Cl)CCS(=O)(=O)C1 (stereo unspecified)	-	0	0	13.0	0	0	0
COCCCNC(=O)C1CC(=O)N(CCc2ccc(OC)c(OC)c2)C1 (stereo unspecified)	0	0	0	14	0	0	0
CN1C(=O)C2C3c4ccccc4C(c4ccccc43)[C@@H]2C1=O (stereo partly specified)	0	0	0	0	0	-	-
CCOCCOC(=O)c1[nH]c2c(c1C)C(=O)CC(c1ccc(N(C)C)cc1)C2 (stereo unspecified)	0	0	0	0	0	-	-
C[C@H]1C(C(=O)N(C)C2CCCCC2)=Cc2c(n(-c3ccc(F)cc3)c(=O)n2CCCOc2ccccc2)C=C1c1ccccc1	-	0	0	0	0	-	-
SMILES	Rce1 inh	ADAM17 inh	PLC-beta3 inh	PLC-gamma1 inh	ADAM10 inh	PLCgamma1 ctr	PLCb3 confirm
O=C(c1c(F)cccc1F)N1CCN(c2ccccc2F)CC1	0	0	16	0	0	0	0
O=C(Nc1cc([N+](=O)[O-])ccc1F)C1CC1	0	0	0	0	0	-	-
O=c1cc([O-])[n+]2c3n1CCCN3CCC2	0	0	12.2	0	0	0	0
Cn1c(SCc2ccccn2)nnc1-c1cnccn1	0	0	0	0	0	-	-
O=C(c1ccco1)N1CCN(C(=O)C2CC(c3ccccc3F)=NO2)CC1 (stereo unspecified)	0	0	0	14	0	0	0
O=C(O)CC(C(=O)O)N1C(=O)/C(=C/C=C/c2ccco2)SC1=S (stereo unspecified)	0	0	0	59	0	52	0
Cc1ccc(C2CC2c2n[nH]c(=S)n2-c2ccc(C)cc2)cc1 (stereo unspecified)	0	0	0	0	0	-	-
Cc1nn(CC(=O)O)c(C)c1Cl	0	0	0	10.9	0	0	0
COc1ccccc1-c1nnc(-c2ccc(C)cc2)o1	0	0	0	0	0	-	-
CCCCN(CC)CCNC(=O)c1cc2c(=O)n(C)c3ccccc3c2s1	0	0	0	0	0	-	-
Cc1ccc(C)c(S(=O)(=O)N2CCC(c3nc4c(nnn4Cc4ccc(F)cc4)c(=O)[nH]3)CC2)c1	-	0	0	0	0	-	-
NNC(=S)Nc1c(F)cc(F)cc1Br	0	0	0	0	0	-	-
CC(=O)N(C(C)=O)N1C(=O)C2C3c4ccccc4C(c4ccccc43)C2C1=O (stereo unspecified)	0	0	12	13	0	0	0
COc1cc(NS(=O)(=O)c2ccc(NC(=S)NC(=O)C3CCCC3)cc2)nc(OC)n1	0	0	0	0	0	-	-
CS(=O)(=O)N1CCC(C(=O)NCc2ccc(Cl)cc2)CC1	0	0	0	12	0	0	0
O=C(CCSc1ccccc1)N1CCN(C(=O)c2ccco2)CC1	0	0	0	14	0	0	0
CN(c1ccccc1C(=O)Nc1cccc([N+](=O)[O-])c1)S(=O)(=O)c1ccccc1	0	0	0	0	0	-	-
CC(C)=CCC12Oc3cc(O)ccc3C1(O)Oc1cc(O)c([C@H]3C=C(C)CC(c4ccc(O)cc4O)[C@H]3C(=O)c3ccc(O)cc3O)c(O)c1C2=O (stereo partly specified)	0	-	-	-	-	-	-
CC(=O)c1cc(-c2ccc(F)cc2)n(CCC(=O)NC(C)(C)C)c1C	0	0	0	21	0	0	0
CN(C(=O)CCS(=O)(=O)c1ccc2c(c1)oc(=O)n2C)C1CCCCC1	0	0	0	14	0	0	0
CCN(c1ccccc1)S(=O)(=O)c1ccc(Cl)c(NC(=O)CN2CCN(C)CC2)c1	-	0	0	0	0	-	-
COc1ccc(S(=O)(=O)N2CCCCCC2)cc1C(=O)N(C)CC(=O)Nc1ccccc1Br	0	0	0	10.4	0	0	0
COc1ccc(Br)cc1S(=O)(=O)N1CC(C)OC(C)C1 (stereo unspecified)	0	0	11	0	0	0	0
COC(=O)c1ccc(C(c2c(C)n(C)n(-c3ccccc3)c2=O)c2c(C)n(C)n(-c3ccccc3)c2=O)cc1	0	0	0	12	0	0	0
Cc1ccc(S(=O)(=O)NC(=O)C2(C)CCN2C(=O)C2CC2)cc1 (stereo unspecified)	-	0	0	0	0	-	-
COc1ccc(C(=O)NCC2CCN(C(=O)C(=O)c3cc4ccccc4o3)CC2)cc1	-	0	0	0	0	-	-
